# From PubChem BioAssay
# Active and inactive are the calls of the source.
# Key:
# [1] = binders of probe aFSTL3 on microarray, primary screen, stem cell growth factor project, biochemical, small-molecule microarray, fluorescence 635/667 (AID 1064); details: higher = more signal;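 note: measures binding of the biotinylated anti-FSTL3 antibody to printed compounds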
# [2] = binders from COS7 lysate, DM2A8 probe, primary screen, torsin A project, cell lysate, small-molecule microarray, fluorescence 635/667 (AID 1065); details: higher = more signal, COS7 lysate expressing mutant human TOR1A
# [3] = binders of probe aFGF2 on microarray, primary screen, stem cell growth factor project, biochemical, small-molecule microarray, fluorescence 635/667 (AID 1067); details: higher = more signal;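 note: measures binding of biotinylated aFGF2 protein to printed compounds on slides; z-score merges feature fluorescence and signal-to-noise across triplicate slides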
# [4] = binders of probe aFGF10 on microarray, primary screen, stem cell growth factor project, biochemical, small-molecule microarray, fluorescence 635/667 (AID 1071); details: higher = more signal;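 note: score merges 667 nm spot intensity and signal to noise from triplicate slides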
# [5] = biological target: Neurogenic locus notch homolog protein 2 (Homo sapiens) (UniProt Q04721); assay: Notch2 binders on small-molecule microarrays, primary screen, biochemical, small-molecule microarray, 635 nm fluorescence, stem cell growth factors (AID 1073); details: Notch2 binding, higher = more signal
# [6] = biological target: Pro-neuregulin-1, membrane-bound isoform (Homo sapiens) (UniProt Q02297); assay: NRG1 binders on small-molecule microarrays, primary screen, psychiatric disease protein project, biochemical, small-molecule microarray, fluorescence 635/667 (AID 1075); details: NRG1 binding, 635 nm fluorescence, higher = more signal;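 note: score combines 667 nm spot fluorescence with signal to noise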
# [7] = tested on: Neuregulin-1 EGF-like domain; assay: binders of neuregulin-1 EGF-like domain, primary screen, biochemical, small-molecule microarray, 635 nm fluorescence (AID 1081); details: small-molecule microarray binding, higher = more signal;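 note: binding of the protein to compounds printed on small-molecule microarray slides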
# [8] = FRG1 promoter luciferase signal modulators, primary screen, FRG1 inhibition for FSHD, cell-based, C2C12 myotubes, firefly/Renilla luciferase, luminescence (AID 1084); details: higher = more signal, called active from +8 up or from −8 down
# [9] = binders of probe aFST on microarray, primary screen, stem cell growth factor project, biochemical, small-molecule microarray, fluorescence 635/667 (AID 1086); details: higher = more signal;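 note: score merges 667 nm fluorescence with signal-to-noise of each printed compound spot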
# [10] = binders of probe aHhip on microarray, primary screen, stem cell growth factor project, biochemical, small-molecule microarray, fluorescence 635/667 (AID 1087); details: higher = more signal;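 note: score merges spot fluorescence at 667nm with spot signal to noise ratio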
# [11] = tested on: PRMT1 (protein arginine N-methyltransferase 1); assay: PRMT1 binders on small-molecule microarrays, primary screen, biochemical, small-molecule microarray, 635 nm fluorescence (AID 1088); details: small-molecule microarray binding, higher = more signal;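 note: binding of Prmt1 protein to compounds spotted on small-molecule microarray slides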
# [12] = yeast growth modulation, basal conditions, primary screen, YJM789 clinical isolate, OD600, 24 h (AID 1089);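 note: growth of clinical yeast isolate S. cerevisiae YJM 789 seeded 1000 cells per well; test concentration not given here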; details: S. cerevisiae YJM789 growth, higher = more signal, called active from +8 up or from −8 down
# [13] = fission yeast growth modulation, primary screen, strain 972, OD600, 24 h, no modulator (AID 1090);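 note: basal condition with compound alone and no growth modifier present; test concentration not given here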; details: S. pombe 972 growth, higher = more signal, called active from +8 up or from −8 down
# [14] = S. cerevisiae growth modulation with rapamycin, primary screen, strain BY4716, OD600, 96 h (AID 1091); details: higher = more signal, called active from +8 up or from −8 down; note: test concentration not given here
# [15] = biological target: Torsin-1A-interacting protein 2 (Homo sapiens) (UniProt Q8NFQ8); assay: LULL1 binders on small-molecule microarray, primary screen, cell lysate, human LULL1 lysate, 635/667 nm fluorescence (AID 1092); details: hLULL1 lysate binding, 635 nm fluorescence, higher = more signal;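 note: probe is lysate of COS7 cells overexpressing human LULL1; score merges per-feature 667 nm fluorescence with signal-to-noise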
# [16] = E. coli growth modulation, two-sided OD650, primary screen, E. coli filamentation project, strain DRC41, 24 h (AID 1093); details: OD650, 24 h, higher = more signal, called active from +8 up or from −8 down;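 note: MC1000 strain lacking acrAB efflux and sulA so SOS filamentation is blocked; test concentration not given here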
# [17] = small-molecule microarray binders of probe aLefty2, primary screen, biochemical, biotinylated probe, 635/667 nm fluorescence (AID 1094); details: higher = more signal;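 note: score merges spot fluorescence near 667 nm with spot signal-to-noise ratio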
# [18] = tested on: Noggin (protein binding on small-molecule microarray); assay: Noggin binders on small-molecule microarray, primary screen, biochemical, 635/667 nm fluorescence (AID 1095); details: 635 nm fluorescence, higher = more signal;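 note: score merges 667 nm feature fluorescence with signal to noise over triplicate slides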
# [19] = biological target: Neurogenic locus notch homolog protein 3 (Homo sapiens) (UniProt Q9UM47); assay: NOTCH3 binders on small-molecule microarray, primary screen, biochemical, 635/667 nm fluorescence (AID 1096); details: NOTCH3 binding, 635 nm fluorescence, higher = more signal
# [20] = small-molecule microarray binders of probe aEGFR, primary screen, biochemical, biotinylated probe, 635/667 nm fluorescence (AID 1097); details: higher = more signal;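 note: probe is a biotinylated anti-EGFR antibody binding compounds printed on slides; score combines fluorescence near 667 nm and signal to noise of each spot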
# Chain of Neurogenic locus notch homolog protein 3 (Homo sapiens) (Q9UM47 whole entry, looked up): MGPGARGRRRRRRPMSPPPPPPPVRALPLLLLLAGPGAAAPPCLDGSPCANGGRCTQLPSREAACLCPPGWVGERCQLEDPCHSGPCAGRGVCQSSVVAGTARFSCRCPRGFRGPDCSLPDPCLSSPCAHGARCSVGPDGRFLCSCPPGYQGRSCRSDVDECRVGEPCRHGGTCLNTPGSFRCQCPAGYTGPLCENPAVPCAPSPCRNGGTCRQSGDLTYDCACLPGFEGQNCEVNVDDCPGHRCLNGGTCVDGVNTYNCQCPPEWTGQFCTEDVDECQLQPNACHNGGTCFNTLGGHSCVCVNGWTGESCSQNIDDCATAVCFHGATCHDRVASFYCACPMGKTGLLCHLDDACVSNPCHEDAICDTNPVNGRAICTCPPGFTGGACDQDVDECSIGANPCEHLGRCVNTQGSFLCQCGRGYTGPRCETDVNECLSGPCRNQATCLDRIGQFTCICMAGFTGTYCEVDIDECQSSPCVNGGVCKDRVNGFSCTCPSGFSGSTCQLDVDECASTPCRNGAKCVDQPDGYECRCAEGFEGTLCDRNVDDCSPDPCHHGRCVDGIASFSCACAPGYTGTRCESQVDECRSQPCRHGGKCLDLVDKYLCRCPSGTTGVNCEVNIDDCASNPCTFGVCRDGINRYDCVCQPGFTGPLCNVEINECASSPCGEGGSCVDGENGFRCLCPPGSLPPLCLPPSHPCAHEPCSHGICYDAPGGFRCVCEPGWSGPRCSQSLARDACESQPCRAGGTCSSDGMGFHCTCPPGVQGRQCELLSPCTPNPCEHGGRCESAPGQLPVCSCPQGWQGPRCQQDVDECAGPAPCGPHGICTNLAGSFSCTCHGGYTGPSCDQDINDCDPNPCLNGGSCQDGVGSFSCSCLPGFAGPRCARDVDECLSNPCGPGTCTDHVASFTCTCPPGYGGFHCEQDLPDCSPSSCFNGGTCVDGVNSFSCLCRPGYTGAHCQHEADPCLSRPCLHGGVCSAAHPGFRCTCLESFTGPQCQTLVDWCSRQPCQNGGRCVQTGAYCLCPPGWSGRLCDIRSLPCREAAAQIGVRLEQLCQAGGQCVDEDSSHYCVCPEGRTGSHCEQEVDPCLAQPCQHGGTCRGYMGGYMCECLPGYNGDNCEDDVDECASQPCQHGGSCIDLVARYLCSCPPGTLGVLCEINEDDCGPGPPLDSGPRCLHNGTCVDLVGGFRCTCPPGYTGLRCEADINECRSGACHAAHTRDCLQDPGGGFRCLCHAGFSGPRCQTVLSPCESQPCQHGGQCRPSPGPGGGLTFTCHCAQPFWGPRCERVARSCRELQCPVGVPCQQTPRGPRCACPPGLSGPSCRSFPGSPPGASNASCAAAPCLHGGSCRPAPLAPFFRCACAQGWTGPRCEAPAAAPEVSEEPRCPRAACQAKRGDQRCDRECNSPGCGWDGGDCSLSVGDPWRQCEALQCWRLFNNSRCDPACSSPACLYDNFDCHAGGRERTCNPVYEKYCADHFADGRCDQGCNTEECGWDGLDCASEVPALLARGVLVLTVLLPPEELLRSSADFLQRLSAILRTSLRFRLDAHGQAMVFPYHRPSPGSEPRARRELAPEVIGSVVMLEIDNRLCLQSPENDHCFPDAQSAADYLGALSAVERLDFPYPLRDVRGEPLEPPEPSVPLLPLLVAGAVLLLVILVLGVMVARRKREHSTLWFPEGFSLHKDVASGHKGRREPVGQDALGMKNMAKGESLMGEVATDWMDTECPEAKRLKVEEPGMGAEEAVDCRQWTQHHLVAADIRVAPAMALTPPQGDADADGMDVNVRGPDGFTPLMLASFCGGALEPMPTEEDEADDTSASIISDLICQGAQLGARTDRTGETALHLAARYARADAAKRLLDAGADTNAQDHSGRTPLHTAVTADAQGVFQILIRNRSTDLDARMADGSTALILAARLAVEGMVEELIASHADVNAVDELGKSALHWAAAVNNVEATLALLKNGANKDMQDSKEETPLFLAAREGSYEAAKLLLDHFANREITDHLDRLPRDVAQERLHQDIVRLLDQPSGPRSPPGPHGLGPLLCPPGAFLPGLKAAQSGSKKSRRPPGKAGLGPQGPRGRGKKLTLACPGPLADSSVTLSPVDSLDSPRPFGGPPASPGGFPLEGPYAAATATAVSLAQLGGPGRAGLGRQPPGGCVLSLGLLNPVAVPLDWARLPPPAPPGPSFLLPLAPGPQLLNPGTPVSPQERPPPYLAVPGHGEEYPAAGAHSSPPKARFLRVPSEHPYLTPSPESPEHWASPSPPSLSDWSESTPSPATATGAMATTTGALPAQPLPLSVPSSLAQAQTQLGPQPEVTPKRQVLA
# Chain of Torsin-1A-interacting protein 2 (Homo sapiens) (Q8NFQ8 whole entry, looked up): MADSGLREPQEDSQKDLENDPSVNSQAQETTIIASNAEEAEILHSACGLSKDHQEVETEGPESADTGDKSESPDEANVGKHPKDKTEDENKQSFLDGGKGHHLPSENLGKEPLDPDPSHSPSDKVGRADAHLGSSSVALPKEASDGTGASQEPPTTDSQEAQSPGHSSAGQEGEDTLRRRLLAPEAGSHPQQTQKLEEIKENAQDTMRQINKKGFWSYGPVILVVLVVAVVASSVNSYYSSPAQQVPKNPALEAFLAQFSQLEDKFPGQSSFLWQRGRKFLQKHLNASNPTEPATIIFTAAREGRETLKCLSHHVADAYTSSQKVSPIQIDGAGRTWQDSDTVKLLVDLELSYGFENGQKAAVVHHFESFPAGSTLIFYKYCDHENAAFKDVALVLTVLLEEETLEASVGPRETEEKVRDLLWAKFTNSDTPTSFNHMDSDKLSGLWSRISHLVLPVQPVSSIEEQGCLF
# Chain of Pro-neuregulin-1, membrane-bound isoform (Homo sapiens) (Q02297 whole entry, looked up, the tested form may be a part, canonical isoform): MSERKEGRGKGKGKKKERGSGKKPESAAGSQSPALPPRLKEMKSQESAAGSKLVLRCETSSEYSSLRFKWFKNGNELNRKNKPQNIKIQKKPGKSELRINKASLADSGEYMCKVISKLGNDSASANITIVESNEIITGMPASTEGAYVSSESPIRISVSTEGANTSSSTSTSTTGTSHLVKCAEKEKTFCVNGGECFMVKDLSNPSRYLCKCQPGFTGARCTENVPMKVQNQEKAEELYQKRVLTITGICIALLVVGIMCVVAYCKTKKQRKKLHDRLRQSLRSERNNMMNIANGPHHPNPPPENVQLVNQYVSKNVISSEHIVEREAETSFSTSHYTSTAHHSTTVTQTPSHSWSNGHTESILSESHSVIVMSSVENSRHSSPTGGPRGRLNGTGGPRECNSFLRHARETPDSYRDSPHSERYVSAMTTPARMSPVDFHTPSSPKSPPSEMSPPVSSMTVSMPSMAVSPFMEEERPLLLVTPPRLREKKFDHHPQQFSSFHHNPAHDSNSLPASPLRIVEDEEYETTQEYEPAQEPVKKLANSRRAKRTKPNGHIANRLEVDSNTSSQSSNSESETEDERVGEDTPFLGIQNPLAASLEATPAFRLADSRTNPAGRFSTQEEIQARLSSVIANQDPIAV
Compound,composite z-score [1],composite z-score [2],composite z-score [3],composite z-score [4],composite z-score [5],composite z-score [6],composite z-score [7],z-score [8],composite z-score [9],composite z-score [10],composite z-score [11],z-score [12],z-score [13],z-score [14],composite z-score [15],z-score [16],composite z-score [17],composite z-score [18],composite z-score [19],composite z-score [20]
CC(C)Cc1ccc(CN2CC[C@@H](NC(=O)c3ccccc3)C2)cc1,0.0315,0.481,-0.176,-0.102,-0.859,0.638,-0.368,-0.623 (inactive),-0.174,-0.13,-0.174,-0.216 (inactive),-21.2 (active),0.237 (inactive),-0.0003,-0.219 (inactive),-0.167,0.666,-0.0255,-0.157
CC(C)(C)OC(=O)CC[C@@]1(C(N)=O)N=C(c2ccc(OCCCO)cc2)O[C@@H]1c1ccccc1CN=[N+]=[N-],0.389,0.87,0.153,0.712,1.57,1.28,1.44,4.09 (inactive),1.47,0.452,-0.319,0.689 (inactive),-0.477 (inactive),-0.132 (inactive),2.86,0.035 (inactive),0.669,0.324,0.851,0.756
O=C1OCCC/C=C\[C@H]2OC34C=CCN(Cc5ccccc5)C(=O)[C@H]3N(CCO)C(=O)[C@@H]4C12 (stereo not given in full),0.166,1.08,-0.226,0.866,0.479,1.79,1.53,0.0936 (inactive),-0.342,-0.0994,0.216,-0.27 (inactive),-1.72 (inactive),-0.462 (inactive),2.22,2.29 (inactive),0.235,-0.353,0.0094,0.0618
COC(=O)C(CC#Cc1ccc2c(c1)[C@]1(C(=O)N2)[C@H](C(=O)NC[C@H](O)c2ccccc2)[C@H]2C(=O)O[C@H](c3ccccc3)[C@H](c3ccccc3)N2[C@@H]1c1ccc(O)cc1)C(=O)OC,-0.297,0.328,-0.121,-0.199,0.259,0.529,0.773,0.589 (inactive),0.056,-0.131,0.356,0.542 (inactive),0.793 (inactive),0.162 (inactive),0.719,-1.02 (inactive),-0.055,0.264,0.401,-0.0509
C=CCNC(=O)[C@H]1[C@@H]2C(=O)O[C@@H](c3ccccc3)[C@@H](c3ccccc3)N2[C@@H](c2ccc(OCCO)cc2)[C@]12C(=O)N(C(=O)OCCOC)c1ccc(C#CCC(C(=O)OC)C(=O)OC)cc12,1.55,0.948,0.18,1.1,0.881,1.63,1.19,0.9 (inactive),0.725,1.58,1.54,2.06 (inactive),1.07 (inactive),6.82 (inactive),3.45,-0.0319 (inactive),0.771,1.42,1.08,0.315
C=CCNC(=O)[C@@H]1[C@H]2C(=O)O[C@H](c3ccccc3)[C@H](c3ccccc3)N2[C@H](c2ccc(OCCO)cc2)[C@@]12C(=O)Nc1ccc(C#CC3=CCCCC3)cc12,-0.607,0.308,-0.0442,0.924,1.02,1.28,1.29,-0.138 (inactive),0.597,-0.186,1.54,1.78 (inactive),1.18 (inactive),3.36 (inactive),2.94,-0.639 (inactive),-0.168,0.918,1.14,0.0526
CN(C)C(=O)[C@]1(CCS(=O)(=O)c2ccccc2)N=C(c2ccc(OCCCO)cc2)O[C@@H]1c1ccccc1CN=[N+]=[N-],0.04,-0.313,0.0308,0.849,1.55,1.14,1.29,-0.882 (inactive),1.07,-0.0994,1.55,0.106 (inactive),0.349 (inactive),2.18 (inactive),3.48,0.157 (inactive),-0.0079,0.136,1.09,-0.025
[N-]=[N+]=NCc1ccccc1[C@H]1OC(c2ccc(OCCCO)cc2)=N[C@@]1(Cc1ccccc1N=[N+]=[N-])C(=O)O,0.377,1.08,0.0997,0.503,1.37,1.21,1.24,4.15 (inactive),0.632,0.0623,1.57,-0.467 (inactive),-4.46 (inactive),-1.66 (inactive),2.78,-0.0765 (inactive),0.359,0.145,1.06,0.0783
COc1c(C)cc(-c2cc3c(c(CCc4ccccc4)n2)[Si](C(C)C)(C(C)C)O[C@H]3c2ccccc2)cc1C,-0.473,-0.0939,-0.166,-0.0024,-0.0773,-0.133,-0.0748,-0.278 (inactive),0.125,-0.0296,-0.848,0.864 (inactive),0.307 (inactive),33.1 (active),0.0198,-0.899 (inactive),-0.0519,0.108,0.24,-0.162
